KB-3-1 tox: qHTS assay for MDR1-selective chemotherapeutics: Primary screen using the parental adenocarcinoma cell KB-3-1 | KB-3-1 viability, CellTiter-Glo ATP luminescence, 72 h | Potency, µM (titrated, usually from 46.1 µM), usual class: cytotoxic | 1.4% of 400,000 active | AID 1347075, 2019; also: potency is read from the fitted curve at half-maximal effect; % is scaled to controls: 0 for no effect and ±100 for the full control effect; nearly all actives have a fitted effect of over 60% in size
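Screening of KB-3-1 cells (DMEM, 10% FBS, phenol-red free) ran from lowest to highest compound concentration; after 72 h at 37 °C viability was read luminescently and curves fitted.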
hERG WT inh: qHTS for Inhibitors of KCHN2 3.1: Wildtype qHTS. U2OS, BacMam KCNH2, thallium flux FluxOr; stronger effect = lower value. 0.37% of 340,000 active. AID 720551, 2013. activity change, % at 1.84 µM. Voltage-gated inwardly rectifying potassium channel KCNH2 (Homo sapiens), Q12809;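 active = maximum activity change below -70%; inconclusive = maximum activity change between -70% and -50%; inactive = maximum activity change above -50%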; also: % is scaled to controls: 0 for no effect and ±100 for the full control effect
Target sequence (Q12809 whole entry, looked up): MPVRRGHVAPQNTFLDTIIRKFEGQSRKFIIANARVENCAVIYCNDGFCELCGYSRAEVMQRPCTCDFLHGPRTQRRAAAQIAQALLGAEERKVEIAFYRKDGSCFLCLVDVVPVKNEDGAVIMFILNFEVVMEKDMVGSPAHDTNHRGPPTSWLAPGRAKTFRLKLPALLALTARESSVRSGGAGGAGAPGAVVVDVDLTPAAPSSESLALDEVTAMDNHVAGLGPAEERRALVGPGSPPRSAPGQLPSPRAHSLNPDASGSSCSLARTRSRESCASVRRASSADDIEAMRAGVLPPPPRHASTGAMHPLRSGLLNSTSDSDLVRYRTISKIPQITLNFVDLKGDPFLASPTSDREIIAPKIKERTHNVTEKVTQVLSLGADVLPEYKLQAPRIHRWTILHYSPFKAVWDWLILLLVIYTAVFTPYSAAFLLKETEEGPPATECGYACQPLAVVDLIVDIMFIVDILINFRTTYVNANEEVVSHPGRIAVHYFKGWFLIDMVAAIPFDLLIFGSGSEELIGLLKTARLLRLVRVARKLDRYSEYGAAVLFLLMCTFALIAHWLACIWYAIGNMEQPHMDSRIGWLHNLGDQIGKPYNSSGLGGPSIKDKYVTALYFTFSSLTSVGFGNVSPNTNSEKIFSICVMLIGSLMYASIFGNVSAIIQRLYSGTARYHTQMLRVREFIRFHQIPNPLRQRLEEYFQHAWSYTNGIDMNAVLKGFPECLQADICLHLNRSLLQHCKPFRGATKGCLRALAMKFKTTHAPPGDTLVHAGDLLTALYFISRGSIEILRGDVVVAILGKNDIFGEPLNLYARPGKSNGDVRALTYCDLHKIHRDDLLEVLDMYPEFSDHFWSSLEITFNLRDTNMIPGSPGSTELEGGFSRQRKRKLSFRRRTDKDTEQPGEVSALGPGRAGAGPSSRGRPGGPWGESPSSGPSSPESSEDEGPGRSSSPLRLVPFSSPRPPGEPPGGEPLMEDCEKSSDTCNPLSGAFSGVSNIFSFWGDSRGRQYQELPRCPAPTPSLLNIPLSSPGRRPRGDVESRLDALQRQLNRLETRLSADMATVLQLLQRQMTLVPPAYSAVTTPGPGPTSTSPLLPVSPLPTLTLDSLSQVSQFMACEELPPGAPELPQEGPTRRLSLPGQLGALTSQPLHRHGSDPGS
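U2OS cells were transduced with wild-type KCNH2 virus (2.03 x 10^8 / mL) for 4 h at room temperature, then cultured overnight at 37 C. Thallium flux was read with FluxOr dye. Rate constants were normalized to DMSO controls.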
KB-V1 MDR tox: qHTS assay for MDR1-selective chemotherapeutics: Primary screen using the drug-selected MDR subline cells KB-V1; KB-V1 MDR cells viability, CellTiter-Glo, 72 h; 3.4% of 400,000 active; AID 1347076, 2019; Potency, µM (highest dose often 46.1 µM), usual class: cytotoxic; also: potency is read from the fitted curve at half-maximal effect; % is scaled to controls: 0 for no effect and ±100 for the full control effect; nearly all actives have a fitted effect of over 60% in size
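Potencies derive from concentration-effect curves fitted to normalized luminescence (CellTiter-Glo) of KB-V1 cells treated for 72 h at 37 degrees C in phenol-red-free DMEM containing 10% FBS.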
MCF10A rereplic: A quantitative high throughput screen for small molecules that induce DNA re-replication in MCF 10a normal breast cells. MCF 10A DNA re-replication, Hoechst nuclear intensity, 48 h. Potency, µM (doses to about 46.1 µM), without a hit: at the highest dose activity, positive = re-replication, actives largely listed as activators. 2.9% of 350,000 active. AID 624296, 2012; also: potency is read from the fitted curve at half-maximal effect; % of control where 0% means no effect; nearly all actives have a fitted effect of over 50% in size
KCNH2 3.1 block: qHTS for Inhibitors of KCHN2 3.1: Mutant qHTS. U2OS KCNH2 3.1, thallium flux FluxOr; stronger effect = lower value. activity change, % (tested at about 1.8 µM). 0.95% of 340,000 active. AID 720553, 2013;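 active = maximum activity change below -70%; inconclusive = maximum activity change from -70% to -50%; inactive = maximum activity change above -50%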;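 also: thallium influx rate constant from kinetic fluorescence after stimulation buffer; % is scaled to controls: 0 for no effect and ±100 for the full control effect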
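Measured as rate of thallium-driven FluxOr signal in transduced U2OS cells carrying the 3.1 channel, read kinetically for 2 min upon stimulation; values are rate constants scaled to DMSO control wells.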
SW480 rereplic: A quantitative high throughput screen for small molecules that induce DNA re-replication in SW480 colon adenocarcinoma cells. SW480 DNA re-replication, Hoechst DNA content imaging, 48 h. Potency, µM (doses to about 46.1 µM), without a hit: at the highest dose re-replication activation, most hits filed as activators. 1.8% of 340,000 active; also: potency is read from the fitted curve at half-maximal effect; % of control where 0% means no effect; nearly all actives have a fitted effect of over 55% in size
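250 cells/well; 23 nL cpd via pin tool; 48 hr, 37 C, 5% CO2; Hoechst 40 min; imager read of total nuclear intensity, ex 405/em 500-530 nm.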
Numbers without * were called inactive; [ ] = another dose, or the depositor's remark. Compounds with a hit are over-represented: about 7.6% of the library has one in this group of screens. Unless noted, calls follow the shape of the dose curve; as a rule, active = well fitted curve in the direction sought with a large enough effect; inconclusive = small, poorly fitted or top-dose-only effect, or another doubt; inactive = no such curve, though single readings can be large; an effect the other way counts as inactive or inconclusive.

How did O=C(NC1CCCc2ccccc21)C1CCN(S(=O)(=O)c2cccc(C(F)(F)F)c2)CC1 (stereo unspecified) do in these assays?
KB-3-1 tox: inactive; hERG WT inh: -4; KB-V1 MDR tox: 23µM*; MCF10A rereplic: 8%; KCNH2 3.1 block: 3; SW480 rereplic: inconclusive

Results for COc1cccc(-c2cnc3c(NC=O)cc(-c4cccc(NC(C)=O)c4)cn23)c1 ?
KB-3-1 tox: inactive; KB-V1 MDR tox: inconclusive

Results for Cc1nn2c(-c3cccc(NC(=O)CSc4nc5ccccc5o4)c3)nnc2c2ccccc12 ?
KB-3-1 tox: inactive; hERG WT inh: 6; KB-V1 MDR tox: inconclusive; MCF10A rereplic: 10µM*; KCNH2 3.1 block: -15; SW480 rereplic: -7%

How did COc1cc2c(cc1OC)[C@@H](NC(=O)C(C)C)[C@H](OCc1ccccc1)C2 do in these assays?
KB-3-1 tox: inactive; hERG WT inh: 7; KB-V1 MDR tox: inactive; MCF10A rereplic: 7%; KCNH2 3.1 block: -3; SW480 rereplic: -8%

Results for CCCn1c(=N)n(CC(=O)c2ccc([N+](=O)[O-])cc2)c2ccccc21 ?
KB-3-1 tox: inconclusive; hERG WT inh: 4; KB-V1 MDR tox: inconclusive; MCF10A rereplic: 15µM*; KCNH2 3.1 block: -20; SW480 rereplic: -3%

Results for Cc1cc(F)ccc1NC(=O)CN(C)S(=O)(=O)c1ccc(C(=O)N2CCOCC2)s1 ?
KB-3-1 tox: inconclusive; KB-V1 MDR tox: inactive

What do the screens show for `COc1ccc(S(=O)(=O)N2CCCCCC2)cc1C(=O)NCCOc1ccc(C)cc1`?
KB-3-1 tox: inactive; hERG WT inh: -4; KB-V1 MDR tox: 9.2µM*; MCF10A rereplic: 26%; KCNH2 3.1 block: -13; SW480 rereplic: 22%

Results for OC[C@@H]1[C@@H](c2ccccc2)C(c2cccc(Cl)c2)=NN1c1ccccc1 ?
KB-3-1 tox: inconclusive; hERG WT inh: -4; KB-V1 MDR tox: inconclusive; MCF10A rereplic: inconclusive; KCNH2 3.1 block: 5; SW480 rereplic: inconclusive

Results for CC(C)CCNC(=O)c1ccc2c(c1)ncn2C1CCCCC1 ?
KB-3-1 tox: inactive; hERG WT inh: -9; KB-V1 MDR tox: 13µM*; MCF10A rereplic: 25%; KCNH2 3.1 block: -8; SW480 rereplic: -14%

Results for COc1ccc2[nH]c(C)c(CCNC(=S)Nc3cc(C)ccc3C)c2c1 ?
KB-3-1 tox: inactive; hERG WT inh: -7; KB-V1 MDR tox: inactive; MCF10A rereplic: inconclusive; KCNH2 3.1 block: 9; SW480 rereplic: 16µM*

How did O=C(c1ccc(N2CCCCC2)c([N+](=O)[O-])c1)N1CCN(S(=O)(=O)c2ccccc2)CC1 do in these assays?
KB-3-1 tox: inactive; hERG WT inh: 9; KB-V1 MDR tox: inactive; MCF10A rereplic: -7%; KCNH2 3.1 block: -17; SW480 rereplic: -108%

How did COc1ccc(Cn2nnnc2C(CC(C)C)N2CCN(c3ccccc3)CC2)cc1 (stereo unspecified) do in these assays?
KB-3-1 tox: inactive; hERG WT inh: -1; KB-V1 MDR tox: inconclusive; MCF10A rereplic: inconclusive; KCNH2 3.1 block: -5; SW480 rereplic: 0%

How did Cc1cc(C)c(OCC(=O)Nc2cccc(NC(=O)c3ccco3)c2)c(Br)c1 do in these assays?
KB-3-1 tox: inactive; hERG WT inh: 23; KB-V1 MDR tox: 21µM*; MCF10A rereplic: 1%; KCNH2 3.1 block: -9; SW480 rereplic: 1%

How did C=CCSc1nnc(NC(=O)c2cccc(S(=O)(=O)N(C)c3ccccc3)c2)s1 do in these assays?
KB-3-1 tox: inactive; hERG WT inh: 4; KB-V1 MDR tox: 16µM*; MCF10A rereplic: inconclusive; KCNH2 3.1 block: 1; SW480 rereplic: -1%

How did COc1ccc2c(/C=C/c3cc[n+](C)cc3)c[nH]c2c1 do in these assays?
KB-3-1 tox: 1.8µM*; hERG WT inh: -10; KB-V1 MDR tox: inconclusive; MCF10A rereplic: -14%; KCNH2 3.1 block: -2; SW480 rereplic: -1%

Bioassay records from PubChem BioAssay.
